Experimental findings from the supplement of paper PMC6555819 are described below.

The subject of this experiment is RARb:RXRa (NR concentration 270 nM, RXRa partner concentration 90 nM). In words: PBM binding z-score (relative to random genomic background probes); higher = stronger binding; sequences stand for … in GC…GCGATTGACAGCGTAGAATGAAGG
In short, it runs like this: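 Binding z-scores were set against random background probes. The data came from custom Agilent 4×180K protein-binding microarrays carrying double-stranded probes with 34-nt variable regions, incubated 1 h with ligand-free nuclear receptor dimers. Partner-specific antibodies detected binding, and scanned fluorescence was regression-normalized.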
Take CCTTGCGGGTCACGAGGTTATAGCACGACGAGCG: the PBM binding z-score came out at 4.47.

TCGAGTAGGTTACCAATGGGGCTTTCAGCTTTCT had a PBM binding z-score of 0.762.

Consider CGTCCAAGGACAAGGTCAGTGAAAGAGACTCGAA, for which the PBM binding z-score is 3.93.

Regarding ATCTCTAGGTAAGACTCAGTTCAGAGAAGAACGC, the PBM binding z-score came to 0.134.

As to TCTTGTAGATCAACAGGAGGTTAAGAAAGATCGA, the PBM binding z-score was 0.617.

For the sequence CCAGACAGGTGAGAAGGTAACTCAACCTCGATTA, the PBM binding z-score worked out at 0.619.

CTACCAAGGTGAGCAAGGTCGTTGATTACTATTC: the PBM binding z-score turned out to be 1.64.

Regarding AGTCAAAGTACACTAGGTAACGTAAGATTCAGCT, the PBM binding z-score stood at 0.988.

CGAACTAGGTCAGAAAAGGACAGTGAAGGATGAT had a PBM binding z-score of 3.16.

As for TCATATAGGTAAATGCTAGCTGAAAGTCCGATCT, the PBM binding z-score was determined as 0.242.

TTACTAAGGTGAGCTGAGGTCGTTGATCCAACTC displayed a PBM binding z-score of 2.07.

ACTAGCAGGCCAAGTTTGGGTTACTCAAACAAAG showed a PBM binding z-score of 0.389.

On to TTACCAAGGTGAGCTGAGGACGTTGATCCAACTC, for which the PBM binding z-score came out at 1.05.

On to ATCTCTAGGTAAAAGTTCAATGAATCCCGAGGAT, for which the PBM binding z-score came out at 2.64.

Consider GTACCAAGGTGAATGGGTCGTTGATGAGTAGGCG, for which the PBM binding z-score is 1.64.

Consider CAGCCTAGGTCAGGGCCAGTATCGGAGGAACGTT, for which the PBM binding z-score was 3.54.

CAAACTAGGTCAGGAGGTCAAAGTCCGCTTCCCG displayed a PBM binding z-score of 4.92.

TAGCCTAGGTCATTCGGGCCAGTATAGTGTCGGC displayed a PBM binding z-score of 3.74.

For the sequence ACAGACAGGCGAGTGAAGGTAACTCAGCTGGACG, the PBM binding z-score worked out at 0.0266.

Sequence GGAACCAGGGCATTCGAGTTGATAGCATGGCGAT displayed a PBM binding z-score of 1.72.

In turn, ATATGTAGGTTATCGGGTCAGTCAGTTTGCGCAT yielded a PBM binding z-score of 2.55.

On to CCTTACGGGTCACTGACAGGTTATATCATTTGGA, for which the PBM binding z-score came to 4.08.

The sequence GCTCGGAGGACAAGGTCAAAGCTTTGTCCGTAGA returned a PBM binding z-score of 4.08.

With GCTAGTTGGTCAGTAAAAGGCCACACACCGGTCG, the PBM binding z-score amounted to 1.42.

Take CCTTACGGGTCACTGACCGGTTATAGCATTTGGA: the PBM binding z-score came out at 3.96.

As for CCTACTGGGCCACGAAGGGTCATTGATTCAGTGA, the PBM binding z-score came to 2.82.

In turn, AGAATGAGGGCACGCTGAGTTGATAGCAGAGTAG returned a PBM binding z-score of 2.62.

Turning to GCTAACAGGCCATTTGGGTCACTCAATGACGGGC, the PBM binding z-score stood at 1.81.

TCGAGTAGGTTAGCGGCATTCAGAATGGCGTCGA yielded a PBM binding z-score of 0.21.

Turning to TATACAGGGTTAAAGGCCAGAGTACGAATGTCGA, the PBM binding z-score amounted to 2.13.

Sequence CGAACTAGGTCTTCCAGGACAGTGAATACATTGA registered a PBM binding z-score of 0.384.

Turning to TTACCAAGGTGAGCTGAAGTCGTTGATCCAACTC, the PBM binding z-score came out at 0.929.

Sequence CGTGCAAGGTCAAGGTCAGTGAAAGAGACTCGAA returned a PBM binding z-score of 5.53.

With CCGAGTAGGTTATGGGGCAATCAGGCAACGGTGA, the PBM binding z-score was found to be 1.11.

Sequence GCAGACGGGTGAAACGCAGGTAACTCAGGGTGGC returned a PBM binding z-score of 0.14.

With TATAGAGGGTCAAAGGCCAGAGTACGAATGTCGA, the PBM binding z-score was 4.11.

Sequence GATACAGGGTCAGCTATAGGCCAGAGTATGGAAA displayed a PBM binding z-score of 4.02.

In turn, ATCTCTAGGTAAGACTCAGTTCAGGGAAGAACGC displayed a PBM binding z-score of 0.579.

Turning to AATACAGGGTCATCGTAGGCCTGAGTACGCACAG, the PBM binding z-score was determined as 4.43.

For TCTTGTAGATCACAGGTTAAGAAAGCCGAAGCCT, the PBM binding z-score was 0.464.
